Luciferase inh = inhibitors of firefly luciferase. purified firefly luciferase, luminescence, 8 min. P08659. 2.2% of 72,000 active. Potency, µM (series often up to 57.1 µM), for inactives: at the highest dose activity change, negative = inhibition, actives largely listed as inhibitors; further: nearly all actives have a fitted effect of over 40% in size
Target sequence (P08659 whole entry, looked up): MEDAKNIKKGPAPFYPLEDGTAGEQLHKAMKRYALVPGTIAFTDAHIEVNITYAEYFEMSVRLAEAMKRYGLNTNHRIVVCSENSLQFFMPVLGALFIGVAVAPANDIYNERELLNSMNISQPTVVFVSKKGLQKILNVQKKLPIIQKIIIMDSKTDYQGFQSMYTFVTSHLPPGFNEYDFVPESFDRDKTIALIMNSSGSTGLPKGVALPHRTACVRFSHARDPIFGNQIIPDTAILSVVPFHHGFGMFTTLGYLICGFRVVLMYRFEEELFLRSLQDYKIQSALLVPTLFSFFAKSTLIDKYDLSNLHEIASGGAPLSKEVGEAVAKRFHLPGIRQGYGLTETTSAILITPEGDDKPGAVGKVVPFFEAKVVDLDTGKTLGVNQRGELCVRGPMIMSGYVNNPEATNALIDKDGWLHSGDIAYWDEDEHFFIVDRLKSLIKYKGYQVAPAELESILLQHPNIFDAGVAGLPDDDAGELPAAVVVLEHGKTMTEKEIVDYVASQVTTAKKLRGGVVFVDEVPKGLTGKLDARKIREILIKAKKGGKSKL
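Firefly luciferase (PKLight detection mix) with 10 uM ATP in pH 7.2 imidazole buffer (KCl, MgCl2, Tween 20, BSA). Compounds tested across a concentration series (qHTS). Luminescence read after 8 min at ambient temperature.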
HSD17B inh = HSD17B dehydrogenase inhibition. Potency, µM (series often up to 57.1 µM), inactives show at the top dose activity change, negative = inhibition, actives largely listed as inhibitors. 7.6% of 75,000 active. recombinant HSD17B10, NADH fluorescence kinetic;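 further: the protocol describes HADH2 (HSD17B10) and not the HSD17B4 of the title; nearly all actives have a fitted effect of over 70% in size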
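20 nM HADH2, pH 9.0 Tris/Tween; cpd preinc 15 min RT; start w/ 1 mM NAD+ + 90 uM b-hydroxybutyryl-CoA; kinetic fluor ex360/em450 q30s x 4 min; delta last-first.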
Bst PK mod = alters activity of Bacillus stearothermophilus pyruvate kinase; purified pyruvate kinase, luminescence ATP production; ribose 5-phosphate activator present at AC10; Potency, µM; 1.2% of 51,000 active; in the data active means potency below about 11 µM; inconclusive means mostly about 12 µM to 25 µM;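 the screen sought inhibitors and activators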;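 further: scaled between full activation by ribose 5 phosphate and full inhibition by luteolin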
ERK AVP block = inhibitors of vasopressin-stimulated ERK signaling pathway; AID 995; 0.99% of 72,000 active; Potency, µM (doses to about 57.5 µM), for inactives: at the highest dose activity, negative = inhibition, most hits filed as inhibitors; HEK293-V1b, vasopressin-stimulated pERK AlphaScreen; further: nearly all actives have a fitted effect of over 55% in size
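Overnight-seeded V1b-HEK293 cells in 1% FBS got compound, then vasopressin (25 nM final, 5 min, 37C), then lysis buffer. AlphaScreen detection of phospho-ERK; activity normalized to basal and full-stimulation controls.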
HADH2 inhib = inhibitors of human HADH2 dehydrogenase; Q99714; recombinant HADH2, NADH fluorescence, beta-hydroxybutyryl-CoA; Potency, µM (top dose mostly 57.1 µM), for inactives: top-dose activity change, negative = inhibition, actives largely listed as inhibitors; 3.4% of 73,000 active; AID 886; further: nearly all actives have a fitted effect of over 60% in size
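NADH fluorescence (ex 360/em 450 nm) read every 30 s for 4 min; activity taken as last-minus-first time point difference. Enzyme 20 nM, NAD+ 1 mM, beta-hydroxybutyryl-CoA 90 uM, pH 9.0 Tris buffer.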
15-hLO inh = blocks human 15-lipoxygenase activity | P16050 | purified 15hLO-1, xylenol orange hydroperoxide absorbance | Potency, µM (titrated, usually from 57.1 µM), for the others: top-dose activity change, negative = inhibition, usual class: inhibitors | 1.4% of 74,000 active | AID 887; further: nearly all actives have a fitted effect of over 55% in size
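40 nM 15hLO-1 + cpd, 15 min RT; start w/ 50 uM AA (final), 6 min RT; stop/detect w/ 200 uM XO + 300 uM Fe(II) in 50 mM H2SO4, 30 min; A573/A405. Buffer 25 mM Hepes pH 7.5, 0.01% Triton X-100. No-enzyme wells as negative control.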
* = called active by the depositor; i = inactive; ? = inconclusive; . = not tested or not shown; [ ] = dose if it differs, or a comment. Shown are actives, neighbours in structure and some others; about 11% of the full set was active somewhere. Unless noted, the call rests on the fitted dose curve; in most records, active means well fitted curve in the direction sought with a large enough effect; inconclusive means small, poorly fitted or top-dose-only effect, or another doubt; inactive means no such curve, though single readings can be large; an effect the other way counts as inactive or inconclusive. Unless noted, on the % scale 0 is the no-effect control and ±100 the full control effect; potency means the concentration at half of the fitted maximal effect.

SMILES | Luciferase inh | HSD17B inh | Bst PK mod | ERK AVP block | HADH2 inhib | 15-hLO inh
CCOc1ccc(N2C(=O)CC(N3CCN(c4ccccc4F)CC3)C2=O)cc1 (configuration not stated) | 0% | 10µM* | . | 3% | ? | ?
Cc1cc(N2CCN(C)CC2)nc2ccc(NC(=O)CCC(=O)NCc3ccco3)cc12 | -15% | 20µM* | >57 | 16% | 32µM* | 4%
N#Cc1nc(-c2ccco2)oc1N1CCC(C(N)=O)CC1 | 1% | 32µM* | >57 | -9% | 25µM* | 1%
Nc1ccc2oc(CCc3ccccc3)nc2c1 | -28% | ? | . | -13% | -7% | 4%
CCOC(=O)c1c(NC(=O)CSc2nnc(C)s2)sc2c1CCN(C)C2 | -7% | 20µM* | >57 | -12% | -24% | ?
O=C(c1cncc(Br)c1)N1CCN(c2ccc(N3CCOCC3)nn2)CC1 | -1% | 32µM* | . | 2% | ? | -2%
COc1ccc(OC)c(NC(=O)CN2C(=O)c3ccccc3S2(=O)=O)c1 | 2% | -1% | . | -10% | 6%[11.4 µM] | -3%[11.4 µM]
O=C(Nc1nc2ccccc2n1Cc1ccccc1)c1ccco1 | -1% | -89% | >57 | -21% | -24% | -8%
COc1cccc(-c2cc(C(=O)Nc3cnn(Cc4ccc(F)cc4)c3)no2)c1 | 4% | 25µM* | >57 | 26% | -3% | -5%
CCOC(=O)N/N=C1/C[C@@H](O)[C@@H](O)[C@@H]2[C@H]3C(=O)N(c4ccc(F)cc4F)C(=O)[C@@H]3CC[C@H]12 | 0%[11.4 µM] | 4%[11.4 µM] | . | 6%[11.5 µM] | -7%[11.4 µM] | 8%[11.4 µM]
COc1ccccc1-n1c(N)c(C(=O)NCC2CCCO2)c2nc3ccccc3nc21 (configuration not stated) | 2%[25.5 µM] | . | >26 | . | . | .
CCN1C(=O)c2cccc3c(S(=O)(=O)NCc4ccco4)ccc1c23 | -1% | 32µM* | . | -11% | 0% | ?
O=C(c1cccn2c(=O)c3cc(Cl)ccc3nc12)N1CCN(Cc2ccc3c(c2)OCO3)CC1 | 2% | ? | >57 | 4% | -9% | -26%
CCCc1nc2oc(C(=O)OCC)c(N)c2c2c1COC(C)(C)C2 | -2% | 25µM* | >57 | -25% | 95% | -9%
COc1ccccc1CN1CC2(CCN(C(=O)c3cc(C(F)(F)F)cc(C(F)(F)F)c3)CC2)C1 | -2%[11.4 µM] | 4% | . | -13% | -5% | 3%
Cc1cc(C)c2c(n1)nn1c(N3CCN(Cc4ccccc4)CC3)cc(C)nc21 | 2% | 16µM* | >57 | 42% | 20µM* | -26%
Nc1c2c(nc3ccccc13)CCC2 | -1% | 32µM* | . | 8% | 3% | 4%
CCCCCCCCCC(=O)O[C@H](CC(=O)O)C[N+](C)(C)C | 0% | 17% | . | 2% | -7% | -9%[25.6 µM]
Nc1ccc(N=Nc2ccccc2)c(N)c1 | . | -21% | . | ? | 13% | -10%
COc1ccc(-c2coc3c(O)c(OC)ccc3c2=O)cc1 | . | -17% | . | -12% | . | -2%
COc1ccc(-c2nc3cnc(Nc4cccc(OC)c4)nc3n(C)c2=O)cc1 | -2%[11.4 µM] | 13% | . | ? | 9% | 8%
CC(C)CN(CC#N)CC(C)C | 2%[11.4 µM] | 3%[11.4 µM] | . | ? | 8%[11.4 µM] | -3%[11.4 µM]
O=c1cc(-c2cc(O)c(O)c(O)c2)oc2cc(O)cc(O)c12 | . | ? | . | -44% | . | 2.5µM*
Cn1cc(-c2nc3cncnc3n(Cc3ccc(F)cc3)c2=O)c2ccccc21 | 0%[11.4 µM] | -2% | . | 10% | -15% | -8%
CCOc1ccc2c(c1)sc(=NC(=O)C1CC1)n2C | 13µM* | ? | i | -18% | -28% | 5%
SMILES | Luciferase inh | HSD17B inh | Bst PK mod | ERK AVP block | HADH2 inhib | 15-hLO inh
CC1(C)CC2C1CC[C@]1(C)CCC3C(C(=O)O)CC(=O)O[C@]32C1 (some centres not stated) | . | 10µM* | . | -23% | . | -28%
N#C/C(=C(/O)CSc1nnc(Cc2cccs2)n1C1CCCCC1)c1nc2ccccc2[nH]1 | 0% | 32µM* | . | -25% | ? | -92%
CCn1c(SC/C=C/c2ccccc2)nnc1-c1cccs1 | 2% | 25µM* | >57 | -4% | ? | -3%
O=c1cc(-c2ccccc2)oc2cccc(O)c12 | . | -4% | . | -9% | . | ?
CCCc1cc(C(=O)Nc2cccc(C(C)=O)c2)no1 | -14% | 12% | . | ? | -2% | 6%
Cc1cc(=O)[nH]c(Nc2cccc(C(F)(F)F)c2)n1 | -1% | -4% | >57 | 2% | 9% | 0%
CSc1nc(-c2ccco2)nn1S(=O)(=O)c1ccc(C)cc1 | -13% | ? | . | -13% | -6% | 25µM*
COc1cccc2c1[C@H](CO)N1[C@H](C#N)[C@@H]3C[C@H](C(=O)O)[C@@H]([C@@H]1C2)N3C | 0%[11.4 µM] | 0%[11.4 µM] | . | -2%[11.5 µM] | 6%[11.4 µM] | 27%[11.4 µM]
COC(=O)c1ccc(C(NC(=O)OCc2ccccc2)/C(=C/[C@@H](C)C(=O)N(C)Cc2cccnc2)c2cccnc2)cc1 (some centres not stated) | . | -3% | . | -12% | 14% | -7%
Cc1cccc(-n2ncc3c(NC4CCCCC4)ncnc32)c1 | 10µM* | ? | . | . | 5% | -12%
CCCn1c(=NC(=O)c2ccncc2)c(C#N)cc2c(=O)n3cccc(C)c3nc21 | 1% | 7.9µM* | >57 | -4% | -6% | 5%
Cc1ccc2c(c1)cc(CN(Cc1ccco1)C(=O)COc1ccccc1)c1nnnn12 | 4% | 32µM* | >57 | 29% | -1% | -30%
C=CCNc1ncnc2c1cnn2-c1cccc(C)c1 | 10µM* | 25µM* | . | . | -22% | -23%
Cn1c(=N)c(S(=O)(=O)c2ccccc2)cc2c(=O)n3ccccc3nc21 | 1% | ? | >57 | -21% | -7% | -9%
COc1cccc(Oc2c(C)oc3c(CN4CCOCC4)c(O)ccc3c2=O)c1 | 1% | 10µM* | >57 | -4% | 106% | 10%
N=C(N)SCCc1ccc(OCc2ccc([N+](=O)[O-])cc2)cc1 | 2% | -19% | . | ? | 3% | ?
O=C(NCc1ccccc1)N(Cc1cc2cc3c(cc2[nH]c1=O)OCO3)CC1CCCO1 (configuration not stated) | 1% | 25µM* | >57 | -17% | ? | -4%
Cn1cccc1C(=O)N1CCC2(CCCN(c3ccccn3)C2)CC1 | 0%[11.4 µM] | 20µM* | . | ? | -10% | -15%
O=C(NCc1cccs1)c1cc2ccccc2o1 | -8% | 3% | >57 | 11% | 14% | 2%
CC(C)C[C@@H](CC(=O)N[C@@H](CCC(=O)O)CC(=O)O)NC(=O)[C@@H]1CNCC[C@H]1NC(=O)C[C@H](CCCN)NC(=O)C[C@H](Cc1ccccc1)NC(=O)[C@@H]1CCCC[C@H]1N | . | . | . | . | 11% | .
COc1cccc(CC(=O)Nc2nccs2)c1 | 1% | -5% | >57 | -22% | 1% | 5%
CCOC(=O)CNC(=O)c1cnn2cccnc12 | -1% | ? | >57 | -4% | 0% | 8%

Screens deposited in PubChem by National Center for Advancing Translational Sciences (NCATS).
